Reference: the supplement of paper PMC10338343
± gives the standard deviation.

Key:
[1] = system: MILI (PIWIL2) piRISC loaded with L1MC piRNA (26 nt); assay: pre-steady-state target cleavage rate (min^-1); guide: L1MC piRNA 5'p-UAACUAAAUACUAUGCAAGCUGUAGG; higher = faster piRNA-guided slicing of the target
Summary of the method: (§1)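 Active affinity-purified piRISC (1 nM) loaded with one synthetic guide was mixed with a transcribed, DNA-blocked target RNA library (0.1 nM), with or without 500 nM GTSF1 partner protein, in HEPES–potassium acetate buffer at 33 °C for 0–8 or 0–960 min. Uncleaved targets were sequenced, normalised to depth and to weakly complementary targets, and pooled across three trials, with k3 capped at 0.0001 min^-1. The pre-steady-state cleavage rate was determined with a burst-and-steady-state fit.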

[2] = system: EfPiwi piRISC loaded with L1MC piRNA (26 nt); assay: pre-steady-state target cleavage rate (min^-1); auxiliary factor: 500 nM Ephydatia muelleri Gtsf1; guide: L1MC piRNA 5'p-UAACUAAAUACUAUGCAAGCUGUAGG; MIWI and MILI are mouse PIWI proteins and EfPiwi is from a freshwater sponge; tags in brackets are library labels; higher = faster piRNA-guided slicing of the target
Summary of the method: as §1

[3] = auxiliary factor: 500 nM mouse GTSF1
[4] = auxiliary factor: none (no GTSF1)

Row | Sequence | pre-steady-state target cleavage rate [1, 3] | pre-steady-state target cleavage rate [1, 4] | pre-steady-state target cleavage rate [2]
1 | UCCUCCUACUCCUUGCAUAGUAUUUAGUAA | 0.147 ± 0.017 | 0.00285 ± 0.0024 | 0.00518 ± 0.0033
2 | UCCUCCUACAGCUUGCAUAGAUUUUAGUUA | 0.0522 ± 0.012 | 0.00358 ± 0.002 | 0.0032 ± 0.002
3 | UCCUGGAAGACCUUGCAUAGUAUUUAGUUA | 0.212 ± 0.02 | 0.00774 ± 0.0029 | 0.00668 ± 0.003
4 | UCCUGGAAAGCUUGCAUAGUAUUUAGUUA | 0.276 ± 0.016 | 0.00624 ± 0.0022 | 0.035 ± 0.0098
5 | UCCUGGAUGUGCUUGCAUAGUAUUUAAGUUA | 0.158 ± 0.018 | 0.00961 ± 0.0032 | 0.0404 ± 0.015
6 | UCCUCCUACAGGAUGCAUAGUAUUUAGUUA | 0.273 ± 0.013 | 0.00736 ± 0.0024 | 0.0467 ± 0.011
7 | UCCUGGAACAGCUUGCUUAGUAUAUAGUUA | 0.241 ± 0.02 | 0.00532 ± 0.0022 | 0.0104 ± 0.0048
8 | UCCUGGAACAGCUUGCAUAGUCUUUAGUUA | 0.197 ± 0.016 | 0.00483 ± 0.0022 | 0.00979 ± 0.0029
9 | UCCUCCUUCAGCUUGGAUAGUAUUUAGUUA | 0.242 ± 0.015 | 0.0086 ± 0.0023 | 0.0562 ± 0.013
10 | UCCUGGUACAGCAUGCAUAGUUUUUAGUUA | 0.038 ± 0.015 | 0.00749 ± 0.0033 | 0.0046 ± 0.0027
11 | UCCUGGAUGUGCUUGCAUAGUAUUUAGUUA [g2:g20:cont:t1A] | 0.142 ± 0.013 | 0.00984 ± 0.0023 | 0.015 ± 0.0046
12 | UCCUGGAUGAGCUUGCAUAGUAUUAAGUUA | 0.194 ± 0.029 | 0.00479 ± 0.0019 | 0.00469 ± 0.0021
13 | UCCUCCUACAGCUUGCUUUGUAUUUAGUUA | 0.18 ± 0.017 | 0.00401 ± 0.0023 | 0.0093 ± 0.0052
14 | UCCUGCUACAGCUUGUCAUAGUAUUUAGUUA | 0.211 ± 0.021 | 0.00341 ± 0.0028 | 0.0131 ± 0.0037
15 | UCCUGCUACAGCGUUGCAUAGUAUUUAGUUA | 0.267 ± 0.018 | 0.01 ± 0.0033 | 0.0103 ± 0.0024
16 | UCCUGGAACAGGCUUGCAUAGUAUUUAGUUA | 0.219 ± 0.019 | 0.0094 ± 0.0029 | 0.0145 ± 0.0037
17 | UCCUGGUACAGCUCGCAUAGUAUUUAGUUA | 0.262 ± 0.023 | 0.0138 ± 0.0045 | 0.00967 ± 0.0034
18 | UCCUGGAUCAGCUUGCAUAGUAUUUAUGUUA | 0.133 ± 0.017 | 0.00471 ± 0.0027 | 0.0559 ± 0.02
19 | UCCUGCUACAGCUUCCAAAGUAUUUAGUUA | 0.112 ± 0.015 | 0.00347 ± 0.0025 | 0.00321 ± 0.0019
